Experiment in all cases: NCI-60 one-dose screen, 48 h (100 = growth as untreated, 0 = no growth, -100 = all killed)
What all share (settings): 10 µM unless noted

Experiment [1] has as its system T-47D breast.
Experiment [2] concerns BT-549 breast.
In experiment [3] the test system is MDA-MB-435 melanoma.
The subject of experiment [4] is SW-620 colon.
For experiment [5], the system named is MCF7 breast.
In experiment [6] the test system is HCT-116 colon.
The test system of experiment [7] is HCC-2998 colon.
For experiment [8], the system named is KM12 colon.

This is part of a sample that, as a whole, favours compounds with a hit. Of some 83,000 tested, about 20% had one in any assay.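 Testing used 96-well plates and a 48-hour single-concentration exposure. Example: -40 means 40% of the starting cells died.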 Values without a mark were called inactive. Active and inactive are the calls of the source. Rule for the calls: active = growth percent below 10; inactive = the rest.

The text below walks through data of PubChem BioAssay (NCI).

Regarding `COc1ccccc1N1CCN(C2=C(Cl)C(=O)c3ncccc3C2=O)CC1`, the growth in experiment [1] is 19.3%; in experiment [2] it was 119%; in experiment [3], 57.7%; in experiment [4], 43.8%; in experiment [5], 36.9%; in experiment [6] it was 27.1%. Moreover, the values for the growth in experiment [7] and in experiment [8] were 108% and 90.7%, respectively.

As to `C=C(C)[C@@H]1CC[C@]2(C(=O)N3CCN(C)CC3)CC[C@]3(C)[C@H](CC[C@@H]4[C@@]5(C)CC[C@H](OP(=O)(OCC)OCC)C(C)(C)[C@@H]5CC[C@]43C)[C@@H]12`, the growth in experiment [1] is 87.8%; in experiment [2], 93.9%; in experiment [3], 94.2%; in experiment [4], 82%; in experiment [5], 68.9%; in experiment [6] it was 24%. In addition, the growth in experiment [7] and in experiment [8] was 94.4% throughout.

With `CC(=O)/C(N=Nc1ccc2oc(=O)ccc2c1)=C(\C)O`, the growth in experiment [1] is 8.7% (active); in experiment [2] it was 33.2%; in experiment [3], 33.2%; in experiment [4] it was 17.6%; in experiment [5] it was 25.8%; in experiment [6], 12.1%. The values for the growth in experiment [7] and in experiment [8] were 35.7% and 19%, respectively.

On to `Cc1ccc2c(n1)C(=O)C(Cl)=C(Nc1ccc(C(=O)OC(C)(C)C)cc1)C2=O`, for which the growth is -8.23% [9.25 µM] (active) in experiment [1]; 84% [9.25 µM] in experiment [2]; 87.6% [9.25 µM] in experiment [3]; -42% [9.25 µM] (active) in experiment [4]; 11.3% [9.25 µM] in experiment [5]; -70.5% [9.25 µM] (active) in experiment [6]. Besides, the growth in experiment [7] is 103% [9.25 µM]; in experiment [8], 105% [9.25 µM].

`O=C(Nc1ccccc1)Nc1nc2ccc([N+](=O)[O-])cc2[nH]1`: the growth in experiment [1] is 14.7%; in experiment [2], 77.8%; in experiment [3], 55.3%; in experiment [4], 56%; in experiment [5] it was 53.7%; in experiment [6] it was 39.4%. The growth was 60.4% in experiment [7] and 45.2% in experiment [8].

On to `Cc1ccc(-c2nc(SCC(=O)c3ccccc3)nc(Nc3ccc(S(N)(=O)=O)cc3)c2C#N)cc1`, for which the growth was 83.9% in experiment [1]; 73.8% in experiment [2]; 47% in experiment [3]; 83.8% in experiment [4]; 65.1% in experiment [5]; 35.9% in experiment [6]. For the same compound, the growth in experiment [7] is 106%; in experiment [8] it was 72.8%.

For the compound `O=C(CSc1nc2ccccc2c(=O)n1-c1ccccc1)Nc1ccc(S(=O)(=O)Nc2nccs2)cc1`, the growth was 69.3% in experiment [1]; 45.2% in experiment [2]; 84.1% in experiment [3]; 67.9% in experiment [4]; 57.6% in experiment [5]; 37.7% in experiment [6]. Besides, the growth in experiment [7] is 118%; in experiment [8] it was 94.4%.

For `O=C(/C=C/c1ccc(F)cc1)Nc1cccc2cccnc12`, the growth was 32.8% in experiment [1]; 115% in experiment [2]; 107% in experiment [3]; 101% in experiment [4]; 6.92% (active) in experiment [5]; 95.9% in experiment [6]. For the same compound, the figures for the growth in experiment [7] and in experiment [8] were 88% and 95%, respectively.

Turning to `NS(=O)(=O)c1nnc(/N=C/c2c(O)[nH]c3ccccc23)s1`, the growth in experiment [1] is 85.2%; in experiment [2], 98.8%; in experiment [3], 103%; in experiment [4], 106%; in experiment [5] it was 87.6%; in experiment [6], 94.5%. The figures for the growth in experiment [7] and in experiment [8] were 107% and 95.4%, respectively.

For `CCCCCCNC(=O)Oc1ccc(/C(=C(/C)c2ccc(OC)cc2)c2ccc(OCCN3CCCCCC3)cc2)cc1`, the growth was -19.1% (active) in experiment [1]; 70.3% in experiment [2]; 24.1% in experiment [3]; -41.4% (active) in experiment [4]; -30.3% (active) in experiment [5]; -86.6% (active) in experiment [6]. Moreover, the growth in experiment [7] is 24.4%; in experiment [8], 16.7%.

Take `CCOC(=O)c1c(NCC(=O)Nc2cccc([N+](=O)[O-])c2)sc(C(C)=O)c1C`: the growth in experiment [1] is 34.6%; in experiment [2] it was -40.7% (active); in experiment [3], -26% (active); in experiment [4], 3.65% (active); in experiment [5], -9.04% (active); in experiment [6] it was -14.3% (active). Besides, the growth in experiment [7] is -62.3% (active); in experiment [8] it was -7.12% (active).

For `Cc1[nH]c(C(=O)Nc2ccccc2OCc2cccc(C(=O)NCCN)c2)cc1Cl`, the growth in experiment [1] was 87.1%; in experiment [2], 104%; in experiment [3], 20.6%; in experiment [4] it was 32.4%; in experiment [5], 11.3%; in experiment [6], 38.2%. In addition, the growth in experiment [7] is 109%; in experiment [8], 86.4%.

Consider `CNCCN(C)c1ccc(Nc2cc(NC3CC3)n3ncc(C#N)c3n2)cc1NC(C)=O`, for which the growth in experiment [1] was -16.2% (active); in experiment [2], -54.7% (active); in experiment [3] it was 6.93% (active); in experiment [4], -2.54% (active); in experiment [5] it was -0.902% (active); in experiment [6], -5.45% (active). In addition, the figures for the growth in experiment [7] and in experiment [8] were 10.2% and 8.46% (active), respectively.

Regarding `O=C1Nc2cc(Cl)ccc2/C1=C\c1ccc(OCc2ccccc2)cc1`, the growth in experiment [1] was 95.7%; in experiment [2], 101%; in experiment [3] it was 99.4%; in experiment [4], 99.4%; in experiment [5], 61.6%; in experiment [6], 97.7%. Besides, the growth in experiment [7] was 102%; in experiment [8], 95.1%.

Take `N#Cc1c(-c2cccs2)c(C#N)c(=O)n(Cc2nc3ccccc3[nH]2)c1N`: the growth was 74.8% in experiment [1]; 102% in experiment [2]; 110% in experiment [3]; 95.6% in experiment [4]; 66.1% in experiment [5]; 100% in experiment [6]. The growth was 116% in experiment [7] and 102% in experiment [8].

With `Cc1ccc(S(=O)(=O)NCCCNc2nccc(-c3[nH]c(-c4ccccc4)nc3-c3ccc(F)c(O)c3)n2)cc1`, the growth in experiment [1] is 71.1%; in experiment [2], 93.1%; in experiment [3], 17.6%; in experiment [4], 115%; in experiment [5], 73.5%; in experiment [6] it was 69.6%. The values for the growth in experiment [7] and in experiment [8] were 127% and 83.9%, respectively.

Turning to `O=C1C(N2CCN(c3ccccc3)CC2)=C(Cl)C(=O)c2ncccc21`, the growth was -54.2% (active) in experiment [1]; 97.3% in experiment [2]; -67% (active) in experiment [3]; -35% (active) in experiment [4]; -44.7% (active) in experiment [5]; -56.1% (active) in experiment [6]. Also, the results for the growth in experiment [7] and in experiment [8] were 97.8% and 92.3%, respectively.

Consider `O=C(Nc1cccc(Cl)c1)Nc1nc2cc([N+](=O)[O-])ccc2o1`, for which the growth in experiment [1] is 15.4%; in experiment [2], 67.1%; in experiment [3], 40.9%; in experiment [4], 22.3%; in experiment [5], 36.8%; in experiment [6], 26.8%. For the same compound, the results for the growth in experiment [7] and in experiment [8] were 39% and 26.5%, respectively.

`N#Cc1c(-c2ccc(F)cc2)cc(-c2c[nH]c3ccccc23)nc1-c1c[nH]c2ccccc12`: the growth in experiment [1] is 89.9%; in experiment [2], 109%; in experiment [3] it was 107%; in experiment [4], 107%; in experiment [5], 89.3%; in experiment [6], 105%. The growth in experiment [7] was 109%; in experiment [8], 101%.

`CC(=O)OC[C@]12CC[C@@H](C(=O)/C=C/c3cccnc3)[C@@H]1[C@H]1CC[C@@H]3[C@@]4(C)CC[C@H](OC(C)=O)C(C)(C)[C@@H]4CC[C@@]3(C)[C@]1(C)CC2`: the growth in experiment [1] is -16.7% (active); in experiment [2], -12.6% (active); in experiment [3], -1.17% (active); in experiment [4], 7.96% (active); in experiment [5] it was -26.8% (active); in experiment [6], -61.2% (active). The figures for the growth in experiment [7] and in experiment [8] were -63.2% (active) and 18.5%, respectively.

For `COC(=O)c1cccc(NC2=C(Cl)C(=O)c3nc(C)ccc3C2=O)c1`, the growth was -28.1% (active) in experiment [1]; 125% in experiment [2]; -38.6% (active) in experiment [3]; 0.0392% (active) in experiment [4]; -35.2% (active) in experiment [5]; 27.2% in experiment [6]. The results for the growth in experiment [7] and in experiment [8] were 105% and 106%, respectively.

Turning to `Nn1c(=O)n(-c2cccc(C(F)(F)F)c2)c(=O)c2cc(-c3ccc(F)cc3F)ccc21`, the growth is -13.8% (active) in experiment [1]; -6.33% (active) in experiment [2]; 3.27% (active) in experiment [3]; 17% in experiment [4]; 1.3% (active) in experiment [5]; 3.16% (active) in experiment [6]. Further, the growth in experiment [7] is 12.5%; in experiment [8] it was 8.93% (active).

As to `COc1cc(/C=C2/C(=O)Nc3ccc(Cl)cc32)ccc1OCc1ccc(Cl)cc1`, the growth was 80.5% in experiment [1]; 101% in experiment [2]; 91.3% in experiment [3]; 59.7% in experiment [4]; 49% in experiment [5]; 47.9% in experiment [6]. For the same compound, the values for the growth in experiment [7] and in experiment [8] were 107% and 100%, respectively.

Regarding `O=[N+]([O-])c1ccc(NC(=S)NNC(=S)Nc2ccc(Br)cc2)cc1`, the growth in experiment [1] is 73.3%; in experiment [2], 103%; in experiment [3] it was 99%; in experiment [4] it was 91.1%; in experiment [5], 70.1%; in experiment [6], 90.6%. In addition, the growth in experiment [7] was 53.7%; in experiment [8], 55.4%.

For the compound `Cn1cc(-c2nnc(N)nc2-c2c[nH]c3ccc(F)cc23)c2cc(Br)ccc21`, the growth was 29.4% in experiment [1]; 11.1% in experiment [2]; 3.84% (active) in experiment [3]; 20.4% in experiment [4]; 12.3% in experiment [5]; 14.9% in experiment [6]. Also, the growth in experiment [7] was 53.6%; in experiment [8] it was 22.5%.

For the compound `CC1=C(C)C(=O)C(Nc2ccc3c(c2)OCO3)=C(Br)C1=O`, the growth is 30.3% in experiment [1]; 107% in experiment [2]; 103% in experiment [3]; 107% in experiment [4]; 77.5% in experiment [5]; 85.6% in experiment [6]. In addition, the growth is 105% in experiment [7] and 97.4% in experiment [8].

Consider `O=C1[C@H]2Cc3c([nH]c4ccccc34)[C@H](c3ccc(Br)cc3)N2C(=O)CN1C1CCN(CC2CCCCC2)CC1`, for which the growth in experiment [1] was 97.9%; in experiment [2], 96.5%; in experiment [3] it was 85.1%; in experiment [4], 79.7%; in experiment [5] it was 25.8%; in experiment [6], 18%. Further, the growth was 67.8% in experiment [7] and 77% in experiment [8].

`CC(C)NC(=O)c1cc(-c2ccc(NC(=O)Nc3ccc(F)cc3)cc2)nc2cccnc12`: the growth in experiment [1] is 97.8%; in experiment [2], 104%; in experiment [3] it was 98.7%; in experiment [4], 108%; in experiment [5], 79.9%; in experiment [6], 95.5%. Also, the growth in experiment [7] is 108%; in experiment [8], 95.7%.

For `CC(=O)C1=C(C)NC(NNc2ccccc2)=NC1c1ccc([N+](=O)[O-])cc1` (configuration not stated), the growth in experiment [1] was 83.3%; in experiment [2], 103%; in experiment [3] it was 77%; in experiment [4], 73.6%; in experiment [5], 75%; in experiment [6] it was 85.7%. For the same compound, the growth in experiment [7] is 97%; in experiment [8] it was 67.3%.
